# Assay results: the supplement of paper PMC6555819
# Legend:
# Experiment in all cases: PBM binding z-score (relative to random genomic background probes); higher = stronger binding; sequences stand for … in GC…GCGATTGACAGCGTAGAATGAAGG
# [1] = test system: RARb homodimer (NR concentration 270 nM)
# Procedure, shortened: (§1)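 The probes on custom Agilent 4×180K protein-binding microarrays were double-stranded, with 34-nt variable regions bearing direct-repeat seeds, single-nucleotide variants, half-site ablations and random human genomic background sequences. Incubation lasted 1 h with ligand-free nuclear receptor dimers in PBS pH 7.4, 2% milk, 0.02% Triton X-100, 1 mM DTT, 0.2 mg/mL BSA and 0.4 mg/ml salmon testes DNA. Antibodies against each partner (one per run) detected bound dimers, and fluorescence scans were regression-normalized. Binding z-scores take the random background probes as reference.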
# [2] = test system: RARg:RXRa (NR concentration 270 nM, RXRa partner concentration 90 nM)
# Procedure, shortened: as §1
# [3] = test system: RARg homodimer (NR concentration 270 nM)
# Procedure, shortened: as §1
# [4] = test system: RXRa DBDmut IVT, anti-RXR (DBD mutation: RXRa K156A/R161A, NR concentration 90 nM)
# Procedure, shortened: as §1
# [5] = test system: RXRa homodimer (NR concentration 180 nM)
# Procedure, shortened: as §1
# [6] = test system: THRa:RXRa (NR concentration 90 nM, RXRa partner concentration 90 nM)
# Procedure, shortened: as §1
# [7] = test system: THRa homodimer (NR concentration 90 nM)
# Procedure, shortened: as §1
# [8] = test system: VDR homodimer (NR concentration 270 nM)
# Procedure, shortened: as §1
Sequence,PBM binding z-score [1],PBM binding z-score [2],PBM binding z-score [3],PBM binding z-score [4],PBM binding z-score [5],PBM binding z-score [6],PBM binding z-score [7],PBM binding z-score [8]
AGAATGAGGTTACCGAAGATCAGGGAAACGCTTG,0.586,2.27,1.76,1.5,2.87,3.05,0.672,0.193
CCTACTGGGCCACGAAGGGTCATTGATTCAGTGA,3.41,2.96,2.73,-0.323,2.86,3,-0.121,1.53
GTACCAAGGTGAATAGGTCATTGATGAGTAGGCG,3.98,4.79,3.34,-0.0633,3.5,2.82,0.757,0.849
GCTATTAGTTGAAAGTGCAACCGAATGATTCTCG,0.667,0.42,0.38,1.14,0.575,0.147,-0.293,0.388
TATACAGGGTCAAAGACCAGAGTACGAATGTCGA,2.94,5.15,4.53,2.82,5.89,3.2,0.651,2.81
CCTAGTTGGTCAAGGTCACACACGCTATAGGTAC,4.21,4.84,4.85,2.36,5,4.11,4.42,4.32
CCGACTGGGGCAAAGGTTACAATACTCAGTACGA,2.22,3.61,2.01,0.382,4.11,1.8,-0.161,0.239
CCTGCTAGGTCATGTTCAGCTAATCTACAGTATG,2.65,3.26,3.95,2.42,2.13,2.51,1.08,0.754
TGAATGAGGTTAAAGATCAGGGATCGTGGCGTCG,0.409,2.25,1.11,0.89,3.63,2.33,0.0472,-0.0606
CCGACTGGGGCAAACGTTACCATACTCAGTACGA,0.0694,0.309,0.456,0.618,0.251,-0.227,-0.206,-0.371
ATCTCTAGGAAAAAGTTCAGTGAATCCCGAGGAT,1.74,1.01,1.4,0.393,0.399,0.0597,-0.127,1.42
ATCTCTAGGTAAAAGTGCAGTGAATCCCGAGGAT,0.183,0.363,0.23,-0.0923,0.454,0.235,-0.373,0.138
TAGCCTAGTTCAGATCGGGCCAGTATACGCTATA,-0.206,-0.0236,0.216,0.421,-0.081,2.53,-0.553,0.117
ACTCGGAGGACAAAGGTCCGAGCTACGCCAGTGA,0.57,0.663,0.927,0.364,0.0174,0.646,-0.259,-0.261
CAGCTTAGGTCAGGGCCAGTATAGGAGGAACGTT,2.93,3.26,4.25,0.68,1.75,3,1.78,0.105
TTACCAAGGTGAGCTGAGGACGTTGATCCAACTC,0.308,0.112,0.436,-0.741,-0.041,4.53,1.6,-0.0863
CCTTACGGGTCACTGACAGGTAATAGCATTTGGA,2.83,5.08,4.26,1.55,4.7,2.64,0.085,0.456
CCTAACGGGTCACTCCAGGTTATAGCATCGGAGT,2.75,3.8,3.98,1.23,3.26,4.85,0.619,1.5
ATATGTAGGTTAGCTGGGGGCATTCAGACTAGGC,2.15,2.32,2.43,1.71,1.67,4.62,1.84,2.94
CAAACTAGGTCACCGGAAGGTCAAAGCCCGCATG,5.35,8.33,7.37,1.48,6.03,4.42,2.96,3.25
TCTAGCAGGCCAGAGGGTCTCTCAAGAGGTACGG,-0.406,-0.564,-0.595,-0.155,-0.223,-1.48,-0.98,-0.83
TGAATGAGGTTAATGATCAGGGAACGTGGCGTCG,0.436,1.4,1.07,0.589,1.67,1.97,0.6,0.544
TAGCCCAGGTCAGATCGGGCCAGTATACGCTATA,2.03,2.82,3.39,-0.536,1.77,4.22,0.917,-0.0558
TCTATTAGTTGATTAGGGAAACCGAAACAGCGGA,0.0312,0.311,0.329,1.18,0.472,0.12,0.159,0.507
CCTTACGGGTCACTCCAGGTTATACCATCGGAGT,2.89,4.32,4.44,1.3,4.29,4.98,0.681,1.45
TGTCAAAGTTCAATGGTAACGTAAGTATCCACAC,3.32,4.79,5.39,3.67,3.74,1.39,-0.627,3.52
AGTAAAAGTTCATCTAGGTAACGTAAGATATGCT,3.63,4.68,5.23,4.63,3.77,3.05,0.0912,4.83
CCTAGTTGGTCAGTAGGTCACACACCGGATATGA,3.59,3.58,3.25,0.459,2.79,2.1,1.32,1.29
TATACAGGGTTAAAGGCCAGAGTACGAATGTCGA,1.55,2.41,1.59,0.596,3.28,1.56,0.124,0.851
